# The list is not random: actives were taken first. Their share in the collection is about 3.6%.
# HTT-AS act – activates huntingtin-antisense promoter activity; Potency, µM (highest dose often 57.5 µM), for the others: top-dose activity change, positive = activation, hits mostly activators; AID 1508624; 48,000 compounds, 0.24% hits; HEK293 HTT-AS promoter firefly luciferase reporter, 24 h; response scale: percent change from vehicle, -100% = no light; also: potency is read from the fitted curve at half-maximal effect; nearly all actives have a fitted effect of over 55% in size
#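 HEK293 cells carrying firefly luciferase reporters were seeded at 2,500 per well in Opti-MEM and cultured for 24 h. They were then treated with compounds at up to 57.5 uM final for 24 h at 37 degrees C before Dual-Glo luminescence readout.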
# S16 F2sN tox – toxic to S16 Pmp22-F2sN Schwann cells | Potency, µM (top dose mostly 57.5 µM), for the others: at the top dose activity change, negative = cytotoxicity, usual class: cytotoxic | 43,000 compounds, 0.48% hits | S16 Pmp22-F2sN Schwann cells viability, CellTiter-Glo, 24 h; also: potency is read from the fitted curve at half-maximal effect; % is scaled to controls: 0 for no effect and ±100 for the full control effect; nearly all actives have a fitted effect of over 65% in size
#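 CellTiter-Glo counter-screen, qHTS, 1536-well. Cells: S16(c9) Pmp22-F2sN, 500-1,000/well in DMEM + 10% FBS. Cpd 23 nL pin transfer, 24 h, 37C/5% CO2. Read: luminescence, CCD imager.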
# HTT prom inh – inhibits huntingtin promoter activity; Potency, µM (highest dose often 57.5 µM), without a hit: at the top dose activity change, negative = inhibition, usual class: inhibitors; 48,000 compounds, 0.93% hits; HEK293 HTT promoter firefly luciferase reporter, 24 h; AID 1508623; also: potency is read from the fitted curve at half-maximal effect; nearly all actives have a fitted effect of over 50% in size
#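 HEK293 Fluc reporter, 2,500 cells/well, 24 h pre-culture; cpds up to 57.5 uM final, 24 h 37 degrees C; Dual-Glo, 10 min RT; normalized vehicle = 0%, zero RLU = -100%.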
# PMP22 txn – modulators of PMP22 gene transcription in S16 Schwann cells; S16 Pmp22-F2sN Schwann cells (luciferase reporters placed in the Pmp22 gene), FLuc/NLuc coincidence luminescence, 24 h; Potency, µM (series often up to 57.5 µM), for the others: top-dose activity change, negative = inhibition, hits mostly inhibitors; 43,000 compounds, 2% hits; AID 1508649; active = clear falling dose curves in both reporters; inconclusive = both reporters move, but less clearly or upward; inactive = either reporter flat; the % is the NLuc reporter signal; also: potency is read from the fitted curve at half-maximal effect; % is scaled to controls: 0 for no effect and ±100 for the full control effect
#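 Luminescent read-out of sequential FLuc and NLuc signals from a reporter embedded in the Pmp22 3' UTR of S16 Schwann cells, taken after 24 h compound exposure at 37C; compounds reducing both signals score as inhibitors of expression.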
# OvCa metastasis – inhibitors of ovarian cancer cell adhesion and invasion in omental model; 46,000 compounds, 0.1% hits; SKOV3ip1-GFP adhesion/invasion on 3D omental model, fluorescence; Potency, µM (top dose mostly 45.8 µM), without a hit: at the highest dose activity change, negative = inhibition, hits mostly inhibitors; AID 1963576;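 also: potency is read from the fitted curve at half-maximal effect; plate controls were DMSO wells for no effect and tomatine positive control wells for full effect; nearly all actives have a fitted effect of over 65% in size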
#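 qHTS, 4-pt dose (0.36-46 umol/L); SKOV3ip1-GFP, 1,200 cells/well, no FBS; primary omental fibroblast/mesothelial co-culture 48 h pre-grown; 2 h RT + 16 h 37 C; PBS wash, 4% PFA; GFP count 488/509 nm.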
# mTORC1 inh – mTORC1 pathway inhibition measured by phospho-rpS6; 44,000 compounds, 0.78% hits; AID 493208; Potency, µM (titrated, usually from 38.3 µM), for inactives: at the highest dose activity change, negative = inhibition, actives largely listed as inhibitors; Tsc2-/- p53-/- MEF, phospho-rpS6 immunofluorescence/PI, 24 h;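 also: potency is read from the fitted curve at half-maximal effect; plate controls were DMSO for no effect and rapamycin for full effect; nearly all actives have a fitted effect of over 50% in size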
#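 Plate MEFs (Tsc2-/-, p53-/-, empty vector) in DMEM/10% FBS; after 24 h add compound, incubate 24 h at 37 degree Celsius; fix in PFA/TX-100, block, stain phospho-rpS6 and 10 uM PI; scan at 488 nm; report % positive cells.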
# NLuc sat counter – counter-screen for PMP22 expression modulators: NanoLuc inhibition, saturating substrate; shares compounds with PMP22 txn; Secreted NLuc enzyme (filtered S16 cell medium), Nano-Glo luminescence; Potency, µM (top dose mostly 57.5 µM), for the others: at the highest dose activity change, negative = inhibition, most hits filed as inhibitors; 690 compounds, 4% hits; AID 1508638; also: potency is read from the fitted curve at half-maximal effect; % is scaled to controls: 0 for no effect and ±100 for the full control effect
# NLuc Km ctr – counter-screen for PMP22 expression modulators: NanoLuc inhibition at Km; shares compounds with PMP22 txn; secreted NLuc enzyme, coelenterazine luminescence, Km conditions; Potency, µM (highest dose often 57.5 µM), for the others: at the top dose activity change, negative = inhibition, hits mostly inhibitors; 690 compounds, 5% hits; AID 1508639; also: potency is read from the fitted curve at half-maximal effect; % is scaled to controls: 0 for no effect and ±100 for the full control effect
# FLuc ctr PMP22 – inhibits firefly luciferase, PMP22 counter-screen. purified P. pyralis FLuc, luminescence, 10 min. shares compounds with PMP22 txn. 690 tested, under 10 active. Potency, µM (top dose mostly 57.5 µM), for the others: at the top dose activity, negative = inhibition, most hits filed as inhibitors. AID 1508640; also: % of control where 0% means no effect
# Target sequence (P08659 whole entry, looked up): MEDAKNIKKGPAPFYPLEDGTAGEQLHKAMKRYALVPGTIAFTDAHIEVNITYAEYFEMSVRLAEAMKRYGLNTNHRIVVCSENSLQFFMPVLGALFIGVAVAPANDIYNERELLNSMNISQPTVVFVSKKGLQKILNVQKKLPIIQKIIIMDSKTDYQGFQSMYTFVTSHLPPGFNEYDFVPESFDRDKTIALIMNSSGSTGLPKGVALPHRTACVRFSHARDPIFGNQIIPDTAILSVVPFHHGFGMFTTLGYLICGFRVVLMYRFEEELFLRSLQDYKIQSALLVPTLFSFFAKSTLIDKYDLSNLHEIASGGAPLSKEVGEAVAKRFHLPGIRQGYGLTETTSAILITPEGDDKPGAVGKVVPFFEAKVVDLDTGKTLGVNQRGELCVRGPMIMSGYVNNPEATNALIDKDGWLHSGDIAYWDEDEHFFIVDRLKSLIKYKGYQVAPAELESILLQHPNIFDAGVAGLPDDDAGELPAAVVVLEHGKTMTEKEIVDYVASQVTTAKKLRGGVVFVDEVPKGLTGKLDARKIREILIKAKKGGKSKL
# S16 viab conf – S16 Schwann cell cytotoxicity, confirmatory; Potency, µM (series often up to 57.5 µM), without a hit: at the top dose activity change, negative = viability loss, usual class: cytotoxic; shares compounds with PMP22 txn; 690 compounds, 7% hits; S16 Schwann cells viability, CellTiter-Glo ATP luminescence, 24 h; also: potency is read from the fitted curve at half-maximal effect; % is scaled to controls: 0 for no effect and ±100 for the full control effect
# PMP22 txn conf – PMP22 transcription modulation, confirmatory; AID 1508646; 690 compounds, 22% hits; S16 Schwann cells Pmp22-F2sN, dual luciferase, 24 h; Potency, µM (highest dose often 57.5 µM), without a hit: at the highest dose activity change, negative = inhibition, most hits filed as inhibitors; shares compounds with PMP22 txn; active = clear falling dose curves in both reporters; inconclusive = both reporters move, but less clearly or upward; inactive = either reporter flat; the % is the FLuc reporter signal; also: potency is read from the fitted curve at half-maximal effect
# PMP22 prot conf – confirmation of modulators of rat PMP22 protein expression; shares compounds with PMP22 txn; S16 Schwann cells Pmp22-HiBiT, luminescence, 48 h; 95 tested, under 10 active; AID 1508647; Potency, µM (series often up to 27.9 µM), for the others: at the top dose activity change, negative = inhibition, usual class: inhibitors
# Target sequence (P25094 whole entry, looked up): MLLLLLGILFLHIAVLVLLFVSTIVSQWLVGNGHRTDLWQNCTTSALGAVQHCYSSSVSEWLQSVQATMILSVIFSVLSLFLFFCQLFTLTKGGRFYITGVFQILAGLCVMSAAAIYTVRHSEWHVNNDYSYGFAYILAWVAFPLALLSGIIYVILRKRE
# * hit, by the source's call; i = inactive; ? = inconclusive; · = no result shown; [ ] = remark or other dose. Unless noted, calls follow the shape of the dose curve; as a rule, active = well fitted curve in the direction sought with a large enough effect; inconclusive = small, poorly fitted or top-dose-only effect, or another doubt; inactive = no such curve, though single readings can be large; an effect the other way counts as inactive or inconclusive.
SMILES,HTT-AS act,S16 F2sN tox,HTT prom inh,PMP22 txn,OvCa metastasis,mTORC1 inh,NLuc sat counter,NLuc Km ctr,FLuc ctr PMP22,S16 viab conf,PMP22 txn conf,others
Cc1ccc(CNC(=O)c2nc(SCc3ccccc3F)ncc2Cl)cc1,-20%,17%,-21%,-5%,9%,3%,·,·,·,·,·,
Cc1c2cnn(CC(=O)N3CCN(c4ccc(F)cc4)CC3)c(=O)c2c(C)n1Cc1ccc(F)cc1,-23%,-21%,?,?,-8%,3%,·,·,·,·,·,
O=C1C2=C(Nc3ccccc3SC2c2ccc(Cl)c(Cl)c2)c2ccccc21 (centres undefined),-63%,?,?,?,-25%,-8%,·,·,·,·,·,
CCNC(=O)CCCC=CC[C@@H]1[C@H](C=CC(O)CCc2ccccc2)[C@@H](O)C[C@@H]1O (some centres undefined),-7%,·,-7%,·,2%,·,·,·,·,·,·,
CC(=O)Nc1ccc([C@H](C)C(=O)Nc2ncc(C(C)C)s2)cc1,-19%,·,?,·,-1%,·,·,·,·,·,·,
COc1ccccc1Nc1nn2c(=O)c3ccc(C(=O)NC(C)c4ccccc4)cc3nc2s1 (centres undefined),-21%,6%,-15%,-15%,6%,-6%,·,·,·,·,·,
Nc1ncnc2c1c(-c1cnc3[nH]ccc3c1)nn2C1CCCC1,-38%,·,?,·,?,·,·,·,·,·,·,
Cn1nnnc1SCCNCc1cc(Br)ccc1OCc1ccccc1Cl,-52%,?,28µM*,16µM*,-1%,-16%,?,?,-24%,-21%,?,
COc1ccc2c(c1)-c1nc(NC(=O)c3cc(Cl)ccc3OC)sc1CC2,-11%,-3%,-5%,17µM*,-7%,3%,-15%,-9%,2%,?,?,
CCOC(=O)c1cc2c(=O)n3ccccc3nc2n(CC2CCCO2)c1=NC(=O)c1cccc(C(F)(F)F)c1 (centres undefined),8%,1%,-20%,4.9µM*,i,-20%,-19%,?,9%,5%,?,
Nc1ncnc2c1c(-c1cccc(OCc3ccccc3)c1)cn2C1CC(CN2CCC2)C1 (centres undefined),-1%,·,-8%,·,3%,·,·,·,·,·,·,
Clc1ccc(-c2noc3ncnc(NC4CCCCC4)c23)cc1,-26%,0%,?,?,i,0%,-8%,-1%,-3%,-10%,?,
Cc1[nH]c2ccccc2c1C1(O)C(=O)N(Cc2ccccc2)c2ccc(Cl)cc21 (centres undefined),-23%,10%,?,16µM*,-16%,?,-14%,?,4%,?,?,
CCC(C(=O)Nc1c(C)cc(C)cc1C)n1c(=O)c(-c2ccccc2NC(C)=O)nc2ccccc21 (centres undefined),-7%,-2%,-9%,-13%,2%,0%,·,·,·,·,·,
CCOc1ccc(CN2CCc3nc(N4CCN(c5ccccc5OC)CC4)ncc3C2)cc1OC,-57%,-8%,?,17µM*,-2%,0%,-2%,0%,-1%,-11%,-41%,
CCOC(=O)c1cc2c(=O)n3ccccc3nc2n(Cc2ccco2)c1=NC(=O)c1cc(C)cc(C)c1,-34%,?,?,5.6µM*,3%,-3%,?,?,2%,?,4.6µM*,PMP22 prot conf=?
CCN(Cc1ccccc1)C(=O)Cn1c(=O)n(-c2ccccc2)c(=O)c2c1c1cc(C)ccc1n2C,-15%,?,-15%,18µM*,2%,3%,-6%,1%,4%,18%,?,
CCn1ccc2c(OCC(=O)Nc3ccccc3C(F)(F)F)cccc2c1=O,-34%,?,?,19µM*,-11%,-6%,?,?,-7%,2%,?,
Cc1cccc(CNC(=O)c2cnc3sc(N4CCCCCC4)nn3c2=O)c1,-11%,4%,-5%,?,i,-3%,-1%,4%,3%,23%,-5%,
CCc1ccc(CNc2ncc(-c3cccc(OC)c3)n2C)cc1,-37%,?,-29%,?,5.6µM*,13µM*,-9%,-7%,-10%,?,?,
Oc1ccc(-c2ccc(-c3cc(Nc4cccc(CNC5CC5)c4)n[nH]3)cc2)c(O)c1,-19%,·,?,·,20%,·,·,·,·,·,·,
O=C1CC(c2cccc(Cl)c2Cl)c2cc3c(cc2N1)OCCO3 (centres undefined),-37%,-17%,?,16µM*,i,-13%,-11%,?,-3%,-7%,-32%,
Cc1cccc(CNC(=O)c2cnc3sc(N4CCOCC4)nn3c2=O)c1,-5%,1%,11%,-10%,1%,6%,·,·,·,·,·,
CCCCN1C(=O)C(O)(CC(=O)c2ccc(C)cc2C)c2cc(Br)ccc21 (centres undefined),-29%,?,?,?,?,?,·,·,·,·,·,
Cc1ccc(NC(=O)N2CCc3cc(S(=O)(=O)N4CCC(C)CC4)ccc32)cc1F,-9%,6%,-18%,8.9µM*,0%,-2%,-5%,5%,-4%,?,15µM*,PMP22 prot conf=3%

# From PubChem BioAssay
